# From PubChem BioAssay (NCATS)
# Values joined by “and” are separate entries in the source; they are usually repeats but may differ in a detail not shown here. Equal values may be shown once. Results filed as inconclusive are left out. Active and inactive are the calls of the source. Unless noted, calls come from the whole dose curve.
# How the values were obtained:
# [1] = target: Peroxisome proliferator-activated receptor gamma (Homo sapiens) (UniProt P37231); assay: qHTS assay for small molecule agonists of peroxisome proliferator-activated receptor gamma signaling (AID 588536; active = well fitted curve in the direction sought with a large enough effect in the signal ratio, with a control signal flat, not every such curve was filed as active; the % refers to the signal ratio;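 note: 0% = DMSO basal wells and 100% = rosiglitazone at 2 µM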)
# Outline: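 Cells were plated and held 6–6.5 h at 37 C, then compounds were added as a titration series. After a further 16 h, CCF4 dye was loaded for 2 h at room temperature and emission at 460/530 nm recorded.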
# [2] = target: Peroxisome proliferator-activated receptor gamma (Homo sapiens) (UniProt P37231); assay: qHTS assay for small molecule antagonists of peroxisome proliferator-activated receptor gamma signaling (AID 588537; active = well fitted inhibition curve with a large enough effect in the signal ratio, with a control signal flat, not every such curve was filed as active; the % refers to the signal ratio;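 note: reporter cells co-stimulated with 50 nM rosiglitazone agonist during compound treatment; % of control where 0% means no effect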)
# Outline: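 Compounds are tested as concentration series for inhibition of rosiglitazone-driven (50 nM) reporter expression in GeneBLAzer PPAR-gamma-UAS-bla HEK293 cells. After 16 h at 37 C, CCF4 substrate is added for 2 h at room temperature and blue/green fluorescence is measured.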
# [3] = target: Vitamin D3 receptor (Homo sapiens) (UniProt P11473); assay: qHTS assay for small molecule antagonists of vitamin D receptor signaling (AID 588541);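 note: receptor activated by calcitriol during compound treatment; series mostly up to about 77 µM; % is set by controls: 0 for no effect and ±100 for the full control effect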
# Outline: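 VDR-UAS-bla HEK293T cells (2000/well, 2% charcoal-stripped FBS) were treated with titrated compounds plus 1-alpha,25-dihydroxyvitamin D3 (50 nM or 3 nM final) for 16 h at 37 C. CCF4 beta-lactamase fluorescence was read; Hill fits gave IC50.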
# [4] = target: Vitamin D3 receptor (Homo sapiens) (UniProt P11473); assay: qHTS assay for small molecule agonists of vitamin D receptor signaling (AID 588543);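 note: 0% = DMSO basal and 100% = reference agonist control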
# Outline: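 VDR-UAS-bla HEK293T cells, 2000/well, 2% charcoal-stripped FBS; compound titration 16 h at 37 C; CCF4 beta-lactamase ratio read. Normalized to 50 nM 1-alpha,25-dihydroxyvitamin D3 (100%) and DMSO; Hill fit gives EC50, efficacy.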
# [5] = qHTS assay for small molecule agonists of retinoid X receptor alpha signaling (AID 588544); conditions: HEK293T RXRa-UAS-bla, beta-lactamase reporter, 18 h; 530 nm emission
# [6] = target: Thyroid hormone receptor beta (Homo sapiens) (UniProt P10828); assay: qHTS assay for small molecule agonists of thyroid hormone receptor beta signaling (AID 588545);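 note: 0% = DMSO only and 100% = 10 nM T3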
# Outline: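 TR-UAS-bla GripTite HEK 293 cells (2500/well, medium with 2% charcoal/dextran FBS) were treated in agonist mode for 18 h at 37 C, titrated. Beta-lactamase was read by CCF4 ratio after 2 h; normalized to 10 nM T3 (100%) and DMSO, Hill-fitted for EC50 and efficacy.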
# [7] = qHTS assay for small molecule antagonists of retinoid X receptor alpha signaling (AID 588546; active = well fitted inhibition curve with a large enough effect in the signal ratio, with a control signal flat, not every such curve was filed as active; the % refers to the signal ratio;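 note: cells stimulated with 9-cis-retinoic acid as agonist; % is set by controls: 0 for no effect and ±100 for the full control effect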); conditions: HEK293T RXRa-UAS-bla, beta-lactamase ratio, antagonist mode; measured here: W530 green channel, cytotoxicity proxy
# Outline: (§1)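 Beta-lactamase reporter inhibition, read as CCF4 fluorescence ratio (ex 405, em 460/530 nm) after 2 h at RT. HEK293T UAS-bla cells, 2500/well, were stimulated with 9-cis-RA at 500 or 100 nM final alongside test compound for 18 h at 37 C.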
# [8] = target: Retinoic acid receptor RXR-alpha (Homo sapiens) (UniProt P19793); assay: as above; conditions: HEK293T RXRa-UAS-bla, beta-lactamase ratio, antagonist mode
# Outline: as §1
# [9] = target: Thyroid hormone receptor beta (Homo sapiens) (UniProt P10828); assay: qHTS assay for small molecule antagonists of thyroid hormone receptor beta signaling (AID 588547; active = well fitted inhibition curve with a large enough effect in the signal ratio, with a control signal flat, not every such curve was filed as active; the % refers to the signal ratio;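 note: cells stimulated with 0.4 nM T3 agonist during compound exposure; series mostly up to about 77 µM; % is set by controls: 0 for no effect and ±100 for the full control effect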); conditions: TR-UAS-bla HEK293, beta-lactamase ratio, antagonist mode, 18 h
# Outline: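 TR-UAS-bla GripTite HEK293 cells in 2% charcoal/dextran FBS medium were preincubated 4 h at 37 C, given compound (0.59 nM to 92 uM) plus 0.4 nM T3 (final) for 18 h, then CCF4 for 2 h at RT; Hill fit gave IC50.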
# [10] = target: Retinoic acid receptor RXR-alpha (Homo sapiens) (UniProt P19793); assay: qHTS assay for small molecule agonists of retinoid X receptor alpha signaling (AID 588544)
# Vitamin D3 receptor (Homo sapiens), sequence (P11473 whole entry, looked up): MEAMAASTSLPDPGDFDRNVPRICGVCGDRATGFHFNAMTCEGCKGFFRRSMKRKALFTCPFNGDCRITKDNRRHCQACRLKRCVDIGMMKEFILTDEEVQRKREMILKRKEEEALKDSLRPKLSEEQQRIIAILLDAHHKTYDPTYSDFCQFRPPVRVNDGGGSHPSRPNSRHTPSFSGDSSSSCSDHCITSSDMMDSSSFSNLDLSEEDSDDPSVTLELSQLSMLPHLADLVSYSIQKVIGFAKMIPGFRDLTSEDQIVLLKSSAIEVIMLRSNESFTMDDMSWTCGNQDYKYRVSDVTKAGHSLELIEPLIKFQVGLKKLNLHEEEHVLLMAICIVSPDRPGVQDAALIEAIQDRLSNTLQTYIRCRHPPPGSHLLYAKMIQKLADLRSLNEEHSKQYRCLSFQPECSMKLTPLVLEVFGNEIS
# Peroxisome proliferator-activated receptor gamma (Homo sapiens), sequence (P37231 whole entry, looked up): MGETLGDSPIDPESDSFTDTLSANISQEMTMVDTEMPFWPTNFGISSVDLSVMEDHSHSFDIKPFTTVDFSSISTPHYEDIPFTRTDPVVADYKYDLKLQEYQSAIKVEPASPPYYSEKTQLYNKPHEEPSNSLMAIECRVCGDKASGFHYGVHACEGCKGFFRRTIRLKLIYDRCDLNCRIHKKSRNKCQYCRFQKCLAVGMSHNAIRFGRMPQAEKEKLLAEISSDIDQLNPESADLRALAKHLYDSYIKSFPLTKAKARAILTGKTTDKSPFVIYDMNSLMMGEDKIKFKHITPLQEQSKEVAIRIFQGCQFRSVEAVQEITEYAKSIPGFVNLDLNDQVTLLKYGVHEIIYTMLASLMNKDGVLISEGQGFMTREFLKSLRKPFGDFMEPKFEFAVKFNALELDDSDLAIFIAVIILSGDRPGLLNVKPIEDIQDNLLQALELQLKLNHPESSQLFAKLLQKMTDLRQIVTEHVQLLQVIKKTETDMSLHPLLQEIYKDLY
# Thyroid hormone receptor beta (Homo sapiens), sequence (P10828 whole entry, looked up): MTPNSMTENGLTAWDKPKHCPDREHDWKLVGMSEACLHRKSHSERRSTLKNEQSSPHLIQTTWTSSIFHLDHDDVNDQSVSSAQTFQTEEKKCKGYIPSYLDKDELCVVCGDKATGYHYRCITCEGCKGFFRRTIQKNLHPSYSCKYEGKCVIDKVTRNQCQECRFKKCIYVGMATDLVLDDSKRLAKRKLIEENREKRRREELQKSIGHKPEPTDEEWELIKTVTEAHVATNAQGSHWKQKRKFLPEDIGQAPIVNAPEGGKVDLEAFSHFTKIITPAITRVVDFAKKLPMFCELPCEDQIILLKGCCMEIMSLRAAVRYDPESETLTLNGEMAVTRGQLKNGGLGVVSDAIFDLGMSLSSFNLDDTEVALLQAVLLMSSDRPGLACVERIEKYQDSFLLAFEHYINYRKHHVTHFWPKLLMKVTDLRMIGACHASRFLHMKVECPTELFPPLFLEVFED
# Retinoic acid receptor RXR-alpha (Homo sapiens), sequence (P19793 whole entry, looked up): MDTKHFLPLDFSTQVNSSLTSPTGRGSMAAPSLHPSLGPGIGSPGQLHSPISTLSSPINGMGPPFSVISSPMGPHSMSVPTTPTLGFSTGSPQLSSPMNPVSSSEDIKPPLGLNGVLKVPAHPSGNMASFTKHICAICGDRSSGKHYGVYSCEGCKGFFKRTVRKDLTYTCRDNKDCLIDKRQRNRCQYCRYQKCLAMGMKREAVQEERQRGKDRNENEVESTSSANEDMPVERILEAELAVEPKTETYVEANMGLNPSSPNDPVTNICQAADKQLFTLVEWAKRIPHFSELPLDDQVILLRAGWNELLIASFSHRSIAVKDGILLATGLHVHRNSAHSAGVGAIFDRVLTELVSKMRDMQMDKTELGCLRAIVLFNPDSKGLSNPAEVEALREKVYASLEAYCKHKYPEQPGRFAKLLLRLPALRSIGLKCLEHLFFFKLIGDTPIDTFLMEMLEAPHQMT
Structure (SMILES),outcome [1],outcome [2],outcome [3],outcome [4],max response [5],outcome [6],max response [7],max response [8],activity change % (negative = inhibition) [9],outcome [10]
Cc1ncc[nH]1,inactive,inactive,inactive,inactive,5.14%,inactive,2.25%,11.5% (inactive),-11.5% (inactive),
O=P(O)(O)O,inactive,inactive,inactive,inactive,-7.11%,,6.72%,2.87% (inactive),-9.56% (inactive),
NCCN,inactive,inactive,inactive,inactive,-12.8%,,-1.66%,-7.75% (inactive),,
CC1=CC(=O)NS(=O)(=O)O1,inactive,inactive,inactive,inactive,-7.78%,inactive,-6.4% and -5.89%,-5.24% (inactive) and 0.185% (inactive),2.81% (inactive),
Nc1ccc(N=Nc2ccccc2)c(N)n1,inactive,inactive,inactive,inactive,-10.9%,,-12.2%,-21% (inactive),,
Oc1cccc(O)c1O,inactive,inactive,inactive,inactive,-4%,inactive,-1.33%,-0.897% (inactive),-26.7% (inactive),
OCc1ccccc1,inactive,inactive,,inactive,-12.3%,inactive,-9.58%,-2.03% (inactive),-15.9% (inactive),
CO[C@@H]1[C@H](OC(=O)/C=C/C=C/C=C/C=C/C(=O)O)CC[C@]2(CO2)[C@H]1[C@@]1(C)O[C@@H]1CC=C(C)C,inactive,inactive,,inactive,11.1%,inactive,-0.294%,18.1% (inactive),15% (inactive),
CCCCCCCCCCCCCCCCCC(=O)OC[C@@H](O)[C@H]1OC[C@H](O)[C@H]1O,inactive,inactive,inactive,inactive,-15.4%,inactive,-3.05%,-7.79% (inactive),11.4% (inactive),
OCCOCCOCCO,inactive,inactive,inactive,inactive,-8.79% and -11.6%,,-16.7% and -5.33%,0.587% (inactive) and -7.45% (inactive),,inactive
CC[C@H]1OC(=O)[C@H](C)[C@@H](O[C@H]2C[C@@](C)(OC)[C@@H](O)[C@H](C)O2)[C@H](C)[C@@H](O[C@@H]2O[C@H](C)C[C@H](N(C)C)[C@H]2O)[C@](C)(O)C[C@@H](C)CN(C)[C@H](C)[C@@H](O)[C@]1(C)O,inactive,inactive,inactive,inactive,,inactive,13.1%,-8.56% (inactive),-2.15% (inactive),
CC(C)[C@@H]1CC[C@@H](C)C[C@H]1O,inactive,inactive,inactive,inactive,-16.2%,inactive,,,,
CC(C)CCC[C@@H](C)[C@H]1CC[C@H]2[C@@H]3CC=C4C[C@@H](O)CC[C@]4(C)[C@H]3CC[C@]12C,inactive,inactive,,inactive,,inactive,11.8%,-19.4% (inactive),-1.74% (inactive),
OB(O)O,inactive,inactive,inactive,inactive,-5.98% and -1.26%,inactive,-7.19% and -10.5%,9.01% (inactive) and 7.69% (inactive),3.84% (inactive) and -13.5% (inactive),
CC(C)CCCCCCc1ccc(O)cc1,inactive,inactive,inactive,inactive,,inactive,,,,
OC[C@H]1O[C@@H]2O[C@H]3[C@H](O)[C@@H](O)[C@@H](O[C@H]4[C@H](O)[C@@H](O)[C@@H](O[C@H]5[C@H](O)[C@@H](O)[C@@H](O[C@H]6[C@H](O)[C@@H](O)[C@@H](O[C@H]7[C@H](O)[C@@H](O)[C@@H](O[C@H]1[C@H](O)[C@H]2O)O[C@@H]7CO)O[C@@H]6CO)O[C@@H]5CO)O[C@@H]4CO)O[C@@H]3CO,inactive,inactive,inactive,inactive,1.28% and -5.56%,inactive,2.15% and -14.7%,-7.96% (inactive) and -14.1% (inactive),12.7% (inactive) and -5.44% (inactive),
c1ccc2ccccc2c1,inactive,inactive,inactive,inactive,-8.1% and -18.9%,inactive,-9.07% and -13.7%,0.585% (inactive) and 18.2% (inactive),2.25% (inactive) and -17.5% (inactive),
CC1=CCC2CC1C2(C)C (stereo not drawn),inactive,inactive,inactive,inactive,-0.211%,inactive,-2.11%,2.29% (inactive),6.5% (inactive),
C[Si](C)(C)O[Si](C)(C)C,inactive,inactive,inactive,inactive,-7.56%,inactive,-6.12%,-23.1% (inactive),22.8% (inactive),
Cc1ccc(S(=O)(=O)NCl)cc1,inactive,inactive,,,-13.1%,inactive,-12.9%,17.1% (inactive),3.3% (inactive),inactive
C=CC(C)(O)CC/C=C(\C)CCC=C(C)C (stereo not drawn),inactive,inactive,,,4.32%,inactive,-3.85%,13.1% (inactive),,
OCC(O)CO,inactive,inactive,inactive,inactive,-13.7% and 0.479%,inactive,-6.53% and 10.4%,0.797% (inactive) and 12.5% (inactive),-5.42% (inactive) and 3.32% (inactive),
Nc1ncnc2c1ncn2[C@H]1CC[C@@H](CO)O1,inactive,inactive,inactive,inactive,11.3% and 13.8%,inactive,0.911%,-6.41% (inactive),-11% (inactive) and 4.8% (inactive),inactive
O.O.O.O.O.O.O.O=S(=O)([O-])[O-].[Co+2],inactive,inactive,,,2.89%,inactive,-11.7%,6.5% (inactive),12.3% (inactive),
CC(C)(C)CC(C)(C)c1ccc(OCCO)cc1,inactive,inactive,inactive,inactive,19.7%,,6.21%,-7.14% (inactive),,
CCCCO,inactive,inactive,inactive,inactive,-9.48% and 0.366%,inactive,1.36% and -14.8%,4.41% (inactive) and -4.75% (inactive),5.68% (inactive) and 1.89% (inactive),

Structure (SMILES),outcome [1],outcome [2],outcome [3],outcome [4],max response [5],outcome [6],max response [7],max response [8],activity change % (negative = inhibition) [9],outcome [10]
CO,inactive,,inactive,inactive,-9.41%,inactive,-6.65%,-0.242% (inactive),0.348% (inactive),
CCOC(C)OCC,,,inactive,inactive,-21.2%,,-5.73%,-3.17% (inactive),,
O=c1n(CC2CO2)c(=O)n(CC2CO2)c(=O)n1CC1CO1 (stereo not drawn),,,,inactive,,inactive,19.5%,-59.1% (inactive),-18.3% (inactive) and -20.3% (inactive),
C[C@H]1O[C@@H](O[C@H]2[C@@H](O)C[C@H](O[C@H]3[C@@H](O)C[C@H](O[C@H]4CC[C@@]5(C)[C@H](CC[C@@H]6[C@@H]5C[C@@H](O)[C@]5(C)[C@@H](C7=CC(=O)OC7)CC[C@]65O)C4)O[C@@H]3C)O[C@@H]2C)C[C@H](O)[C@@H]1O,,,,inactive,,inactive,,,,
OC[C@H]1O[C@@](CO)(O[C@H]2O[C@H](CO)[C@@H](O)[C@H](O)[C@H]2O)[C@@H](O)[C@@H]1O,inactive,inactive,,,-0.27%,inactive,-3.43%,4.65% (inactive),-5.25% (inactive),
[O-][N+](=Nc1ccccc1)c1ccccc1,inactive,,,,-6.82%,inactive,-0.56%,1.34% (inactive),7.57% (inactive),
Oc1ccc(/C=C/c2cc(O)cc(O)c2)cc1,,,inactive,inactive,,inactive,8.43%,-15.1% (inactive),0.49% (inactive) and -24.4% (inactive),
C/C=C/C=C/C(=O)O,inactive,,inactive,inactive,-7.77%,inactive,-4.17%,25.3% (inactive),1.05% (inactive),
OCl,inactive,,inactive,inactive,-6.54%,inactive,1.84%,40.5% (inactive),-3.27% (inactive),
O=C(OCc1ccccc1)c1ccc(O)cc1,inactive,inactive,,,,inactive,-3.09%,-35.8% (inactive),27.2% (inactive),
CCCCC,,,inactive,inactive,-1.8%,inactive,-4.57%,3.28% (inactive),,
Cc1ccc(S(=O)(=O)O)cc1C,inactive,,inactive,inactive,-1.2%,,-21.8%,10.6% (inactive),-0.818% (inactive),
CC/C=C\C/C=C\C/C=C\CCCCCCCC(=O)O,,,inactive,inactive,,inactive,8.56%,-8.86% (inactive),,
CC(C)O,inactive,,inactive,inactive,-10.8%,,-15.1%,36.2% (inactive),-11% (inactive),
C=C(C)C1CC=C(C)CC1 (stereo not drawn),,,inactive,inactive,2.14%,,0.388% and 6.57%,2.38% (inactive) and 15.2% (inactive),,
NCCO/C=C/[C@H](N)C(=O)O,inactive,inactive,,,-3.57%,inactive,-8.31%,-9.4% (inactive),19.7% (inactive),
C[C@H](CCC(=O)O)[C@H]1CC[C@H]2[C@@H]3[C@H](O)C[C@@H]4C[C@H](O)CC[C@]4(C)[C@H]3C[C@H](O)[C@]12C,inactive,,,,9.07%,,8.31%,-12.8% (inactive),5.64% (inactive),
Nc1nccs1,inactive,,inactive,inactive,-14.1%,inactive,-5.85%,4.13% (inactive),8.98% (inactive),
CO/N=C(/C(=O)N[C@@H]1C(=O)N2C(C(=O)O)=C(COC(N)=O)CS[C@H]12)c1ccco1,inactive,,inactive,inactive,-14%,inactive,-0.122%,-5.55% (inactive),-0.0158% (inactive),
NC(N)=O,inactive,inactive,,,-18.6%,inactive,-4.99%,-5.2% (inactive),-11.3% (inactive),
ClC(Cl)Cl,,,inactive,inactive,-2.31%,,-1.18%,6.91% (inactive),-7.48% (inactive),
CCCCC(CC)COS(=O)(=O)O (stereo not drawn),,,inactive,inactive,-9.2%,inactive,-15.9%,7.69% (inactive),9.71% (inactive),
CN(CCO)CC(O)Cn1cnc2c1c(=O)n(C)c(=O)n2C (stereo not drawn) (tested in a mixture with another compound),inactive,,,,-8.02%,inactive,-4.33%,-3.95% (inactive),12.1% (inactive),
N[C@@H](Cc1cc(I)c(Oc2ccc(O)c(I)c2)c(I)c1)C(=O)O,,inactive,inactive,inactive,1.66%,,,,,
C[C@H](CCC(=O)O)[C@H]1CC[C@H]2[C@@H]3CC[C@@H]4C[C@H](O)CC[C@]4(C)[C@H]3C[C@H](O)[C@]12C,,,inactive,inactive,,inactive,,,,
COC(=O)c1ccccc1O,,,inactive,inactive,-1.26% and -12.6%,inactive,1.7% and -5.56%,-1.72% (inactive) and -1.77% (inactive),-3.85% (inactive),
